The list is not random: actives were taken first. Their share in the collection is about 3.1%.
Vif-A3G inh = blocks the Vif interaction with human APOBEC3G | Q9HC16 | HeLa A3G-eYFP + Vif (tagged APOBEC3G with the HIV-1 protein that degrades it), YFP fluorescence, overnight | Potency, µM (titrated, usually from 46.1 µM), most hits filed as inhibitors | 410,000 tested, 0.076% active; note: nearly all actives have a fitted effect of over 60% in size
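Read-out is eYFP fluorescence (Ex 488/Em 500-530) from Vif-expressing HeLa A3G-eYFP cells; more signal means A3G escaped Vif-mediated degradation. Cells plated overnight, compound pinned in, incubated overnight at 37 deg C.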
TSHR antag = human thyrotropin receptor antagonism. AID 504810. TSHR-expressing cells, TSH-stimulated cAMP HTRF, 2 h; active compounds read low. activity change, negative = inhibition, % at 11.5 µM. 330,000 tested, 0.2% active. P16473;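 active = activity change below a set negative limit, meaning inhibition stronger than a set level, cut at about -70% in these data; inconclusive = activity change between two set negative limits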
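Cell-based HTRF cAMP assay; TSHR cells + compound, TSH EC80 (4nM final), 2 h, 37 deg C. Lysis with anti-cAMP cryptate and cAMP-d2, 30 min RT, read 665/620 nm.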
Vif-A3F inh = blocks the Vif interaction with APOBEC3F; AID 602313; 390,000 tested, 0.2% active; HeLa A3F-eYFP + Vif (tagged APOBEC3F with the HIV-1 protein that degrades it), YFP fluorescence increase; Potency, µM (titrated, usually from 46.1 µM); note: nearly all actives have a fitted effect of over 65% in size
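Fluorescence increase (Ex 488/Em 500-530) after overnight compound treatment at 37 deg C flags inhibition of Vif-driven A3F-eYFP loss in stable HeLa A3F-eYFP/Vif cells seeded overnight beforehand.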
PLK1 PBD inh = PLK1 (human) polo-box domain binding inhibition. P53350. Plk1 PBD binding of FITC phosphopeptide, fluorescence polarization. Potency, µM, most hits filed as inhibitors. 360,000 tested, 2.8% active. AID 720504; note: series mostly up to about 57 µM; nearly all actives have a fitted effect of over 65% in size
Target sequence (P53350 whole entry, looked up, the tested form may be a part): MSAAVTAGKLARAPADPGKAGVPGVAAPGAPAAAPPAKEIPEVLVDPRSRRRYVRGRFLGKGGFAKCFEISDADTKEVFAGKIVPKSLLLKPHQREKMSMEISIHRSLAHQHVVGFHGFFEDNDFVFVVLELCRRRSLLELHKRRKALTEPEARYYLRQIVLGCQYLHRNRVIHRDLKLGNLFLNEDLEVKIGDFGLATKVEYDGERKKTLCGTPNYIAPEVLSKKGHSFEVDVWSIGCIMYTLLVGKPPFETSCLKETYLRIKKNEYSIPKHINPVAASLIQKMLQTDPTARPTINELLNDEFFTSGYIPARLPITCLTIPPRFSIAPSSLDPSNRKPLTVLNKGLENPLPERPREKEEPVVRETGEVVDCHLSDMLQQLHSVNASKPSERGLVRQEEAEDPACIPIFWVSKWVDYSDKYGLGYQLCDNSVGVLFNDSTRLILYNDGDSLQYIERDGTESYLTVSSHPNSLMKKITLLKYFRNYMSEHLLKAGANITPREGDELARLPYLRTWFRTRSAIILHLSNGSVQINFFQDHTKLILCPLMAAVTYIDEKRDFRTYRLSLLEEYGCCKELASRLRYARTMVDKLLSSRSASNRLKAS
VDR inhibitor = vitamin D3 receptor (human) inhibition; P11473; Potency, µM, most hits filed as inhibitors; VDR-SRC2-3 peptide fluorescence polarization, 2 h; 400,000 tested, 0.93% active
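VDR–SRC2-3 interaction, FP format. Cmpds 23 nl via pintool, brief spin, 2 h ambient incubation.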
Large screens that a line does not name were inactive; ! = a repeat was not active. Unless noted, calls come from the whole dose curve; as a rule, active = well fitted curve in the direction sought with a large enough effect; inconclusive = small, poorly fitted or top-dose-only effect, or another doubt; inactive = no such curve, though single readings can be large; an effect the other way counts as inactive or inconclusive.

COc1ccccc1/C=C1/C(=O)N(c2ccc([N+](=O)[O-])cc2)N=C1C	PLK1 PBD inh 1.9µM, VDR inhibitor inconclusive
CC/C=C/[C@@H](c1ccccc1)[C@H](C)C(O)CC(=O)SC(C)(C)C (some centres not stated)	none (no result: TSHR antag, Vif-A3F inh, PLK1 PBD inh)
COc1cccc(NC(=O)c2c(-c3ccc(C)cc3)nnc3ccccc23)c1	none (no result: TSHR antag, PLK1 PBD inh)
Nc1ccccc1SCc1ccccc1Cl	PLK1 PBD inh 15µM
COc1ccc(N2CC(O)=C(c3nc(-c4ccc(Br)cc4)cs3)C2=N)cc1	none
CCOC(=O)c1c(N)sc2c1CCS(=O)(=O)C2	PLK1 PBD inh 27µM
O=C(NS(=O)(=O)c1ccccc1)c1ccccc1O	PLK1 PBD inh 24µM
O=C(Nc1ccc(Br)cc1)c1cc(Br)c(Br)s1	none (no result: Vif-A3G inh, TSHR antag, Vif-A3F inh, PLK1 PBD inh)
COc1ccc(C(=O)N(c2ccc(OC)cc2)S(=O)(=O)c2cccs2)cc1	none
O=c1c2ccccc2sn1-c1nccs1	PLK1 PBD inh 2.4µM, VDR inhibitor 4µM
O=c1c2[nH]c3ccccc3c2ncn1Cc1ccco1	none
NS(=O)(=O)c1ccc(CCNC(=O)c2cc3ccccc3s2)cc1	TSHR antag -103
CCOc1cc(/C=C2\C(=N)N3N=C(S(C)(=O)=O)SC3=NC2=O)ccc1OCCOc1cccc(OC)c1	PLK1 PBD inh 26.7µM, VDR inhibitor inconclusive
c1ccc(Nc2nc(-c3ccccc3)c(-c3ccccc3)s2)cc1	none (no result: Vif-A3G inh, TSHR antag, Vif-A3F inh, PLK1 PBD inh)
COCc1nnc(NC(=O)C2CCN(C(=O)c3ccccc3)CC2)s1	none (no result: TSHR antag, Vif-A3F inh, PLK1 PBD inh)
S=C(NCc1ccco1)Nc1ccc(N2CCOCC2)cc1	PLK1 PBD inh 27µM, VDR inhibitor inconclusive
O=C1NN(c2cccc(Br)c2)C(=O)/C1=C\c1ccc(N2CCOCC2)cc1	PLK1 PBD inh inconclusive
CCN(Cc1cccc(S(=O)(=O)O)c1)c1ccc(C(=C2C=CC(=[N+](CC)Cc3cccc(S(=O)(=O)O)c3)C=C2)c2ccc(O)cc2S(=O)(=O)O)cc1	none (no result: TSHR antag, Vif-A3F inh, PLK1 PBD inh, VDR inhibitor)
Cc1cccc(N2C(S)=C(C#N)C(=O)NC23CCCCC3)c1	VDR inhibitor 44.7µM
CCOC(=O)c1c(CN(C)C)n(C)c2c(O)c(N=NC(N)=O)c3ccc(Br)cc3c12	PLK1 PBD inh 21µM, VDR inhibitor inconclusive
CC(O)(c1ccccc1)[N+]1(CC(=O)c2ccccc2)C=CC=C1 (configuration not stated)	none (no result: TSHR antag, Vif-A3F inh, PLK1 PBD inh, VDR inhibitor)
CCOc1cc(/C=C2\SC(=O)N(CC(=O)Nc3ccccc3F)C2=O)cc([N+](=O)[O-])c1O	PLK1 PBD inh 24µM, VDR inhibitor inconclusive
COc1ccc(/C=N/N(C)C2=NS(=O)(=O)c3ccccc32)cc1	none
Cn1c(SSc2ccc(-c3cccnc3)n2C)ccc1-c1cccnc1	Vif-A3F inh inconclusive, PLK1 PBD inh 4.23µM, VDR inhibitor inconclusive (no result: TSHR antag)
COC(=O)c1ccc(C)c(NC(=O)CN(c2ccccc2)S(=O)(=O)N(C)C)c1	PLK1 PBD inh 21µM
O=[N+]([O-])c1ccc2[nH]c(=S)[nH]c2c1	PLK1 PBD inh 27µM (no result: TSHR antag)
O=[N+]([O-])c1ccc2c(c1)[nH]c(=S)n2-c1ccccc1	PLK1 PBD inh 6µM
CC12CCC=CC1C(c1ccc(F)c(/C=C/c3ccccc3)c1)N(Cc1ccccc1)C2=O (configuration not stated)	none (no result: TSHR antag, Vif-A3F inh, PLK1 PBD inh)
O=C(O)CN1C(=O)/C(=C/C=C/c2ccccc2)SC1=S	PLK1 PBD inh inconclusive
O=C(NC(=S)Nc1ccc(N2CCOCC2)cc1)c1ccc2c(c1)OCCO2	PLK1 PBD inh 8.4µM, VDR inhibitor inconclusive
C/C(=N\NS(=O)(=O)c1ccc(Br)cc1)c1ccncc1	PLK1 PBD inh 5.3µM, VDR inhibitor inconclusive
NCCC[C@@H](CC(=O)N[C@@H]1CCNC[C@H]1C(=O)N[C@H](CC(=O)N[C@@H](CCC(=O)O)CC(=O)O)Cc1ccccc1)NC(=O)C[C@H](CO)NC(=O)[C@@H]1CCCC[C@H]1N	none (no result: Vif-A3G inh, TSHR antag, Vif-A3F inh, PLK1 PBD inh)

Bioassay records (PubChem)
